Measurements published in PubChem BioAssay AID1259415 (National Center for Advancing Translational Sciences (NCATS), 2018).
Hit rate of the full screen: of about 410,000 compounds, about 18,000 (4.4%) were called active. Another 7% or so got no clear call; they are omitted. The full list was thinned out, with actives kept by preference. A number with no mark means an inactive call. Rule as the data show it: active = activity change below about -60%; inconclusive = no clear call, values can overlap the other calls; inactive = above about -39%.

Assay: qHTS Assay for inhibitors of the human cytomegalovirus (HCMV)
Details: HFF cells, HCMV-luciferase reporter, 72 h; at 57.5 µM; active compounds read low
How it was run: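 Inhibition of viral replication was scored as loss of reporter luminescence in HFFs infected with HCMV-luciferase (MOI 1 PFU/cell) for 72 h; compounds tested at 2 doses, normalized to buffer and Salinomycin controls.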
% is scaled to controls: 0 for no effect and ±100 for the full control effect.

First: CCc1cccc(NC(=O)Cn2nc(CC)n3c(cc4cc(C)ccc43)c2=O)c1
Second: CCc1cccc(NC(=O)CN(c2ccc(C)c(C)c2)S(=O)(=O)c2ccsc2C(=O)OC)c1
The activity change, negative = inhibition of the first is higher: 18.4% for the first, 7.64% for the second.

First: COc1ccc(CCNS(=O)(=O)c2cc(-c3cc(C)no3)ccc2C)cc1OC
Second: CCOC(=O)C1CCCN(S(=O)(=O)c2cc(-c3cc(C)no3)ccc2OC)C1 (stereo unspecified)
The activity change, negative = inhibition of the first is higher: 0% for the first, -10% for the second.

Going from `CN(C)CCOC(=O)C(c1ccccc1)C1(O)CCCC1` (stereo unspecified) to `O=C(OCC(O)C(O)COC(=O)c1ccccc1)c1ccccc1` (stereo unspecified), the activity change, negative = inhibition falls from 31.9% to 4.04%.

Going from `CCCCN(C)CCCNC(=O)CN1N=C(c2ccc(OC)cc2)CCC1=O` to `COc1ccc(CCC(=O)NCCc2csc(-c3ccc(Cl)cc3)n2)cc1`, the activity change, negative = inhibition rises from -26.4% to 7.81%.

First: CCC(=O)NC(Nc1cc(C)ccn1)(C(F)(F)F)C(F)(F)F
Second: Cn1c(=O)c2c(ncn2CC(=O)Nc2cccc(C(F)(F)F)c2)n(C)c1=O
The activity change, negative = inhibition of the first is higher: 27.3% for the first, 2.82% for the second.

Going from `Cc1cccc(NC(c2cccc(F)c2)c2ccc3ccc(C)nc3c2O)n1` (stereo unspecified) to `Cc1ccc(C)c(C(O)c2ncc(-c3cccc4ccccc34)[nH]2)c1` (stereo unspecified), the activity change, negative = inhibition falls from 84.7% to 4.52%.

Going from `CCNS(=O)(=O)c1ccc(CCC(=O)N2CCN(c3ccc(OC)cc3)CC2)cc1` to `CCCNS(=O)(=O)c1ccc(CCC(=O)N2CCCC2)cc1`, the activity change, negative = inhibition rises from -33.4% to -28.5%.

First: CCOc1cccc2sc(N3CCN(C(=O)C4CC4)CC3)nc12
Second: CCCS(=O)(=O)N1CCC(n2c(C(F)(F)F)nc3cccnc32)CC1
The activity change, negative = inhibition of the first is higher: -12.2% for the first, -21.7% for the second.

First: CN1OC[C@@H]2CN(C(=O)C(C)(C)C)[C@H](c3ccc(-n4ccnc4)cc3)C[C@@H]21
Second: Cc1ccc(-n2ncc3c(NCCCn4ccnc4)ncnc32)cc1Cl
The activity change, negative = inhibition of the first is higher: 22.3% for the first, 7.64% for the second.

First: CCOC(=O)[C@]12CCC=C1N(Cc1cccc3ccccc13)C(=O)[C@H](CC(=O)NCc1cccc(C(F)(F)F)c1)C2
Second: CCn1c2ccccc2c2cc(CN3CCN(Cc4cccc(Cl)c4)CC3)ccc21
The activity change, negative = inhibition of the first is higher: 19.4% for the first, -0.564% for the second.

Going from `CC(NC(=O)c1ccco1)c1ccc2c(c1)OCO2` (stereo unspecified) to `Cc1noc(C)c1C(=O)NC(C)c1ccc2c(c1)OCO2` (stereo unspecified), the activity change, negative = inhibition rises from 11.5% to 59.8%.

Going from `Cn1c(Cc2csc(N)n2)nnc1SC/C=C/c1ccccc1` to `Cn1c(-c2ccccc2)c[n+]2c1CCCCC2`, the activity change, negative = inhibition falls from -18.7% to -28.9%.

First: O=C(Nc1ccc(S(=O)(=O)N2CCC(c3nc4ccccc4s3)CC2)cc1)c1ccccc1F
Second: Cn1ccc2cc(S(=O)(=O)N3CCCC(C(=O)NCc4ccccc4F)C3)ccc21 (stereo unspecified)
The activity change, negative = inhibition of the first is lower: -12.7% for the first, -1.65% for the second.

Going from `O=C(C[n+]1cc(-c2ccc(Cl)c(Cl)c2)n2c1CCC2)c1cccs1` to `CC(=O)N1CCCc2cc(S(=O)(=O)Nc3ccc(Cl)cc3F)ccc21`, the activity change, negative = inhibition rises from -37.8% to -24.4%.

Compared with `CCCCOc1ccc(CNC(=O)c2ccc3c(c2)N(C)C(=O)C2CCCCN32)cc1` (stereo unspecified), `CC(C)NS(=O)(=O)c1ccc(OCC(=O)NC2CCCCCC2)cc1` is lower in activity change, negative = inhibition: 25.7% for the first, -39.9% for the second.

First: CC(C)c1ccc(NC(=O)Cn2c3ncccc3c(=O)n2-c2ccccc2)cc1
Second: CC(=O)Nc1ccc(NC(=O)COc2ccc(S(=O)(=O)NC(C)c3ccccc3)cc2)cc1 (stereo unspecified)
The activity change, negative = inhibition of the first is lower: 8.47% for the first, 28.7% for the second.

Compared with `CN1CCN(Cc2ccc(OC(F)(F)F)cc2)CC1`, `COc1ccccc1CC1(C)C(=O)Nc2ccc(OC(F)(F)F)cc21` (stereo unspecified) is lower in activity change, negative = inhibition: -3.19% for the first, -18.7% for the second.

Compared with `Cc1ccc(/C=N/NC(=S)NC2CCCCC2)o1`, `C/C(=N/NC(=O)c1ccc(Br)o1)c1ccc(C)o1` is higher in activity change, negative = inhibition: -8.71% for the first, 80.2% for the second.

First: Cn1c(=O)c2c(n3c4ccccc4nc13)NC(=O)CC2c1cccc(Cl)c1 (stereo unspecified)
Second: CC(C)Cn1c(C2CC(=O)N(c3ccccc3Cl)C2)nc2ccccc21 (stereo unspecified)
The activity change, negative = inhibition of the first is higher: 1.23% for the first, -19.6% for the second.

First: O=C(Nc1ccc(Cl)cc1C(=O)c1ccccc1)c1cc(Cl)cc(Cl)c1
Second: O=C(NCc1ccccc1)C(=O)NCC(c1ccco1)S(=O)(=O)c1ccc(Cl)cc1 (stereo unspecified)
The activity change, negative = inhibition of the first is higher: 5.04% for the first, -24.1% for the second.

Compared with `O=C(NCCCO)c1nn(-c2ccc(Cl)cc2)nc1CO`, `Cc1ncoc1C(=O)NCCC(c1ccccc1)c1ccccc1` is higher in activity change, negative = inhibition: -7.65% for the first, -6.8% for the second.

Going from `CCCSc1nc(NCc2ccco2)c2c3c(sc2n1)COC(C)(CC)C3` (stereo unspecified) to `CC(C)c1nc2sc3c(c2c(=O)n1N)CC(C)(C)OC3`, the activity change, negative = inhibition falls from -2.99% to -18.9%.

First: CC(CCc1ccccc1)NCC(O)c1cccc([N+](=O)[O-])c1 (stereo unspecified)
Second: CCOC(=O)C(CCOc1cccc(CC)c1)C(=O)OCC
The activity change, negative = inhibition of the first is higher: -22% for the first, -23.8% for the second.

Compared with `S=c1[nH]nc2c3c4c(sc3ncn12)CCCC4`, `O=c1oc(-c2ccco2)nc2sc3c(c12)CCCCC3` is higher in activity change, negative = inhibition: -26.7% for the first, 69% for the second.

For `CN(C)CC1Oc2ccccc2OC1(O)c1ccccc1` (stereo unspecified), the activity change, negative = inhibition was -104% (active).
With `CCc1nn(-c2cc(Oc3cccc4ccccc34)nc(-c3ccccc3)n2)c(N)c1C#N` the activity change, negative = inhibition was -68% (active).
With `Cc1ccnc(NC(c2ccc(C(F)(F)F)cc2)c2ccc3cccnc3c2O)c1` (stereo unspecified) the activity change, negative = inhibition was -97.9% (active).
In the case of `CCNS(=O)(=O)c1ccc(CCC(=O)N2CCN(c3cc(Cl)ccc3C)CC2)cc1`, the activity change, negative = inhibition is reported as -68.5% (active).
With `CC(NC(=O)Nc1cccc([N+](=O)[O-])c1)c1ccc2c(c1)OCO2` (stereo unspecified) the activity change, negative = inhibition was -64.3% (active).
With `Cc1ccc(C(=O)C[n+]2cc(-c3ccccc3)n3c2CCCCC3)cc1` the activity change, negative = inhibition was -92.1% (active).
In the case of `CCc1ccc2c(c1)NC(=O)C2(C)Cc1ccc(OC(F)(F)F)cc1` (stereo unspecified), the activity change, negative = inhibition is reported as -75.3% (active).
In the case of `C/C(=N\NC(=S)NC1CCCCC1)c1ccc(C)o1`, the activity change, negative = inhibition is reported as -90.6% (active).
In the case of `O=C(NC1=CC(=O)c2ccccc2C1=O)c1ccccc1`, the activity change, negative = inhibition is reported as -66.1% (active).
For `CCC1(C)Cc2c(sc3[nH]c(=S)n(Cc4ccccc4)c(=O)c23)CO1` (stereo unspecified), the activity change, negative = inhibition was -69.4% (active).
For `CC(Cc1ccccc1)NCCC(c1ccccc1)c1ccccc1` (stereo unspecified), the activity change, negative = inhibition was -91.4% (active).
For `CC(C)NS(=O)(=O)c1ccc(OCC(=O)Nc2ccc3c(c2)OCCO3)cc1`, the activity change, negative = inhibition was -82.2% (active).
In the case of `c1nnc2c3c4c(sc3ncn12)CCC4`, the activity change, negative = inhibition is reported as -65.9% (active).
